{"source": "paper PMC8384837", "about": "“Expanding the binding specificity for RNA recognition by a PUF domain”", "assay_in_all_cases": "yeast three-hybrid, YBZ-1, SC-Leu-His + 0.5 mM 3-AT, 4 days", "conditions_in_all_cases": "tags: N-Gal4 AD-HA kept; label: inside an RPR1-promoter hybrid RNA with tandem MS2 sites; ssRNA", "key": {"PUM1 PUF domain R5-KRR": {"molecular_target": "PUM1 PUF domain R5-KRR (Homo sapiens, UniProt Q14671 828-1176, C1007K;Q1011R)", "summary_of_the_method": "(§1)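 A centromeric plasmid in strain YBZ-1 co-expressed Pumilio-1 PUF domain libraries, randomized at the three base-contacting residues of each repeat, with matching RNA elements; the strain carries a LexA–MS2 coat fusion and a HIS3 reporter. After four days on SC-Leu (input) or SC-Leu-His + 0.5 mM 3-AT (selection), the repeat regions were PCR-amplified and Illumina-sequenced. The interaction score is the log change in variant frequency from input to selection, using log2 and a pseudocount of 1 where absent.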"}, "PUM1 PUF domain R5-RMS": {"molecular_target": "PUM1 PUF domain R5-RMS (Homo sapiens, UniProt Q14671 828-1176, C1007R;R1008M;Q1011S)", "summary_of_the_method": "as §1"}, "PUM1 PUF domain R5-KDR": {"molecular_target": "PUM1 PUF domain R5-KDR (Homo sapiens, UniProt Q14671 828-1176, C1007K;R1008D;Q1011R)", "summary_of_the_method": "as §1"}, "PUM1 PUF domain R5-KRL": {"molecular_target": "PUM1 PUF domain R5-KRL (Homo sapiens, UniProt Q14671 828-1176, C1007K;Q1011L)", "summary_of_the_method": "as §1"}, "PUM1 PUF domain R5-RMD": {"molecular_target": "PUM1 PUF domain R5-RMD (Homo sapiens, UniProt Q14671 828-1176, C1007R;R1008M;Q1011D)", "summary_of_the_method": "as §1"}, "PUM1 PUF domain R3-IWL": {"molecular_target": "PUM1 PUF domain R3-IWL (Homo sapiens, UniProt Q14671 828-1176, C935I;R936W;Q939L)", "summary_of_the_method": "as §1"}, "PUM1 PUF domain R8-RYG": {"molecular_target": "PUM1 PUF domain R8-RYG (Homo sapiens, UniProt Q14671 828-1176, N1122R;Q1126G)", "summary_of_the_method": "as §1"}, "PUM1 PUF domain R4-GHP": {"molecular_target": "PUM1 PUF domain R4-GHP (Homo sapiens, UniProt Q14671 828-1176, N971G;Q975P)", "summary_of_the_method": "as §1"}, "PUM1 PUF domain R3-SSE": {"molecular_target": "PUM1 PUF domain R3-SSE (Homo sapiens, UniProt Q14671 828-1176, C935S;R936S;Q939E)", "summary_of_the_method": "as §1"}, "PUM1 PUF domain R8-RFQ": {"molecular_target": "PUM1 PUF domain R8-RFQ (Homo sapiens, UniProt Q14671 828-1176, N1122R;Y1123F)", "summary_of_the_method": "as §1"}, "PUM1 PUF domain R3-DYA": {"molecular_target": "PUM1 PUF domain R3-DYA (Homo sapiens, UniProt Q14671 828-1176, C935D;R936Y;Q939A)", "summary_of_the_method": "as §1"}, "PUM1 PUF domain R4-PYV": {"molecular_target": "PUM1 PUF domain R4-PYV (Homo sapiens, UniProt Q14671 828-1176, N971P;H972Y;Q975V)", "summary_of_the_method": "as §1"}, "PUM1 PUF domain R6-DFQ": {"molecular_target": "T1, PUM1 PUF domain R6-DFQ (Homo sapiens, UniProt Q14671 828-1176, N1043D;Y1044F)", "T1 sequence": "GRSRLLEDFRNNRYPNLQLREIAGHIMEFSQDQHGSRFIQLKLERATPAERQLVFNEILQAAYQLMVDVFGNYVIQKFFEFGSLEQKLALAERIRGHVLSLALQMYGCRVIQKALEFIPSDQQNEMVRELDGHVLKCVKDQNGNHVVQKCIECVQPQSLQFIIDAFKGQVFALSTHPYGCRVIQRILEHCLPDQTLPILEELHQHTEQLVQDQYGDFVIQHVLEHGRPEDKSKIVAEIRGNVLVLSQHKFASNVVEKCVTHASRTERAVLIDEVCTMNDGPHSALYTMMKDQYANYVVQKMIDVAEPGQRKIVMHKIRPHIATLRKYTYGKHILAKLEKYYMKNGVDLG", "summary_of_the_method": "as §1"}, "PUM1 PUF domain R7-RPM": {"molecular_target": "PUM1 PUF domain R7-RPM (Homo sapiens, UniProt Q14671 828-1176, S1079R;N1080P;E1083M)", "summary_of_the_method": "as §1"}, "PUM1 PUF domain R7-RRE": {"molecular_target": "PUM1 PUF domain R7-RRE (Homo sapiens, UniProt Q14671 828-1176, S1079R;N1080R)", "summary_of_the_method": "as §1"}, "PUM1 PUF domain R6-VYC": {"molecular_target": "T2, PUM1 PUF domain R6-VYC (Homo sapiens, UniProt Q14671 828-1176, N1043V;Q1047C)", "T2 sequence": "T1 sequence with D216V, F217Y, Q220C", "summary_of_the_method": "as §1"}, "PUM1 PUF domain R4-NRA": {"molecular_target": "PUM1 PUF domain R4-NRA (Homo sapiens, UniProt Q14671 828-1176, H972R;Q975A)", "summary_of_the_method": "as §1"}, "PUM1 PUF domain R4-EHF": {"molecular_target": "PUM1 PUF domain R4-EHF (Homo sapiens, UniProt Q14671 828-1176, N971E;Q975F)", "summary_of_the_method": "as §1"}, "PUM1 PUF domain R5-HFF": {"molecular_target": "PUM1 PUF domain R5-HFF (Homo sapiens, UniProt Q14671 828-1176, C1007H;R1008F;Q1011F)", "summary_of_the_method": "as §1"}, "PUM1 PUF domain R5-QGC": {"molecular_target": "PUM1 PUF domain R5-QGC (Homo sapiens, UniProt Q14671 828-1176, C1007Q;R1008G;Q1011C)", "summary_of_the_method": "as §1"}}, "note": "Substitutions are numbered along the chain they refer to."}
{"sequence": "GGCUAGAACUAGUGGAUCCCCCGGCGCCCGGCGGCUCGAGCCCGGGUAAGUGUCAAUAGUCUGCAUGCCGCCGGGCGCCAUGCCUGCAGGUCGACUCUAGAAAACAUG", "values": [{"measurement": "binding signal", "setting": "PUM1 PUF domain R5-KRR", "value": "3.6 log2 enrichment (interaction score)"}, {"measurement": "binding signal", "setting": "PUM1 PUF domain R5-RMS", "value": "3.6 log2 enrichment (interaction score)"}, {"measurement": "binding signal", "setting": "PUM1 PUF domain R5-KDR", "value": "4.77 log2 enrichment (interaction score)"}, {"measurement": "binding signal", "setting": "PUM1 PUF domain R5-KRL", "value": "3.16 log2 enrichment (interaction score)"}, {"measurement": "binding signal", "setting": "PUM1 PUF domain R5-RMD", "value": "4.23 log2 enrichment (interaction score)"}]}
{"sequence": "GGCUAGAACUAGUGGAUCCCCCGGCGCCCGGCGGCUCGAGCCCGGGUAAGUGUAAAUAGUCUGCAUGCCGCCGGGCGCCAUGCCUGCAGGUCGACUCUAGAAAACAUG", "values": [{"measurement": "binding signal", "setting": "PUM1 PUF domain R3-IWL", "value": "4.86 log2 enrichment (interaction score)"}, {"measurement": "binding signal", "setting": "PUM1 PUF domain R8-RYG", "value": "5.75 log2 enrichment (interaction score)"}, {"measurement": "binding signal", "setting": "PUM1 PUF domain R4-GHP", "value": "5.41 log2 enrichment (interaction score)"}, {"measurement": "binding signal", "setting": "PUM1 PUF domain R3-SSE", "value": "0.23 log2 enrichment (interaction score)"}, {"measurement": "binding signal", "setting": "PUM1 PUF domain R8-RFQ", "value": "2.11 log2 enrichment (interaction score)"}, {"measurement": "binding signal", "setting": "PUM1 PUF domain R3-DYA", "value": "5.02 log2 enrichment (interaction score)"}, {"measurement": "binding signal", "setting": "PUM1 PUF domain R4-PYV", "value": "5.22 log2 enrichment (interaction score)"}, {"measurement": "binding signal", "setting": "PUM1 PUF domain R5-KRL", "value": "1.09 log2 enrichment (interaction score)"}, {"measurement": "binding signal", "setting": "PUM1 PUF domain R6-DFQ", "value": "8.15 log2 enrichment (interaction score)"}]}
{"sequence": "GGCUAGAACUAGUGGAUCCCCCGGCGCCCGGCGGCUCGAGCCCGGGUAAGCGUAAAUAGUCUGCAUGCCGCCGGGCGCCAUGCCUGCAGGUCGACUCUAGAAAACAUG", "values": [{"measurement": "binding signal", "setting": "PUM1 PUF domain R8-RYG", "value": "5.66 log2 enrichment (interaction score)"}, {"measurement": "binding signal", "setting": "PUM1 PUF domain R8-RFQ", "value": "5.63 log2 enrichment (interaction score)"}]}
{"sequence": "GGCUAGAACUAGUGGAUCCCCCGGCGCCCGGCGGCUCGAGCCCGGGUAAGGGUAAAUAGUCUGCAUGCCGCCGGGCGCCAUGCCUGCAGGUCGACUCUAGAAAACAUG", "values": [{"measurement": "binding signal", "setting": "PUM1 PUF domain R8-RFQ", "value": "2.44 log2 enrichment (interaction score)"}]}
{"sequence": "GGCUAGAACUAGUGGAUCCCCCGGCGCCCGGCGGCUCGAGCCCGGGUAAGUGUGAAUAGUCUGCAUGCCGCCGGGCGCCAUGCCUGCAGGUCGACUCUAGAAAACAUG", "values": [{"measurement": "binding signal", "setting": "PUM1 PUF domain R5-KRL", "value": "0.47 log2 enrichment (interaction score)"}]}
{"sequence": "GGCUAGAACUAGUGGAUCCCCCGGCGCCCGGCGGCUCGAGCCCGGGUAAGUGUAAGUAGUCUGCAUGCCGCCGGGCGCCAUGCCUGCAGGUCGACUCUAGAAAACAUG", "values": [{"measurement": "binding signal", "setting": "PUM1 PUF domain R3-IWL", "value": "2.77 log2 enrichment (interaction score)"}, {"measurement": "binding signal", "setting": "PUM1 PUF domain R3-SSE", "value": "6.26 log2 enrichment (interaction score)"}, {"measurement": "binding signal", "setting": "PUM1 PUF domain R3-DYA", "value": "1.16 log2 enrichment (interaction score)"}]}
{"sequence": "GGCUAGAACUAGUGGAUCCCCCGGCGCCCGGCGGCUCGAGCCCGGGUAAGUCUAAAUAGUCUGCAUGCCGCCGGGCGCCAUGCCUGCAGGUCGACUCUAGAAAACAUG", "values": [{"measurement": "binding signal", "setting": "PUM1 PUF domain R7-RPM", "value": "0.93 log2 enrichment (interaction score)"}, {"measurement": "binding signal", "setting": "PUM1 PUF domain R7-RRE", "value": "3.75 log2 enrichment (interaction score)"}]}
{"sequence": "GGCUAGAACUAGUGGAUCCCCCGGCGCCCGGCGGCUCGAGCCCGGGUAAGUGUACAUAGUCUGCAUGCCGCCGGGCGCCAUGCCUGCAGGUCGACUCUAGAAAACAUG", "values": [{"measurement": "binding signal", "setting": "PUM1 PUF domain R4-GHP", "value": "5.4 log2 enrichment (interaction score)"}, {"measurement": "binding signal", "setting": "PUM1 PUF domain R4-PYV", "value": "6.43 log2 enrichment (interaction score)"}]}
{"sequence": "GGCUAGAACUAGUGGAUCCCCCGGCGCCCGGCGGCUCGAGCCCGGGUAAGUGAAAAUAGUCUGCAUGCCGCCGGGCGCCAUGCCUGCAGGUCGACUCUAGAAAACAUG", "values": [{"measurement": "binding signal", "setting": "PUM1 PUF domain R6-VYC", "value": "6.26 log2 enrichment (interaction score)"}]}
{"sequence": "GGCUAGAACUAGUGGAUCCCCCGGCGCCCGGCGGCUCGAGCCCGGGUAAGUGUAUAUAGUCUGCAUGCCGCCGGGCGCCAUGCCUGCAGGUCGACUCUAGAAAACAUG", "values": [{"measurement": "binding signal", "setting": "PUM1 PUF domain R4-NRA", "value": "2.48 log2 enrichment (interaction score)"}, {"measurement": "binding signal", "setting": "PUM1 PUF domain R4-PYV", "value": "7.86 log2 enrichment (interaction score)"}, {"measurement": "binding signal", "setting": "PUM1 PUF domain R4-EHF", "value": "5.95 log2 enrichment (interaction score)"}]}
{"sequence": "GGCUAGAACUAGUGGAUCCCCCGGCGCCCGGCGGCUCGAGCCCGGGUAAGUGUUAAUAGUCUGCAUGCCGCCGGGCGCCAUGCCUGCAGGUCGACUCUAGAAAACAUG", "values": [{"measurement": "binding signal", "setting": "PUM1 PUF domain R5-RMS", "value": "2.79 log2 enrichment (interaction score)"}, {"measurement": "binding signal", "setting": "PUM1 PUF domain R5-HFF", "value": "3.86 log2 enrichment (interaction score)"}, {"measurement": "binding signal", "setting": "PUM1 PUF domain R5-QGC", "value": "2.19 log2 enrichment (interaction score)"}, {"measurement": "binding signal", "setting": "PUM1 PUF domain R5-KDR", "value": "2.77 log2 enrichment (interaction score)"}, {"measurement": "binding signal", "setting": "PUM1 PUF domain R5-KRL", "value": "3 log2 enrichment (interaction score)"}]}
{"sequence": "GGCUAGAACUAGUGGAUCCCCCGGCGCCCGGCGGCUCGAGCCCGGGUAAGUUUAAAUAGUCUGCAUGCCGCCGGGCGCCAUGCCUGCAGGUCGACUCUAGAAAACAUG", "values": [{"measurement": "binding signal", "setting": "PUM1 PUF domain R7-RPM", "value": "3.18 log2 enrichment (interaction score)"}]}
